From PubChem
The list is not random: actives were taken first. Their share in the collection is about 1.6%.
KCNQ2 enhance: KCNQ2 (rat) channel potentiation | actives 0.54% (n = 310,000) | B-score at 10 µM | CHO-K1 KCNQ2, FluxOR thallium flux fluorescence; hits give high values;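 active means fluorescence ratio B-score at least 3 SD of library B-scores, with initial fluorescence B-score within 3 of them, cut at about 5.3 in these data; same plate scores as AID 2156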;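 further: B-score of peak minus minimum over baseline fluorescence ratio after K+ and Tl+ stimulus; positive B-score means potentiation of KCNQ2 with more thallium influx and brighter signal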
Target sequence (O88943 whole entry, looked up): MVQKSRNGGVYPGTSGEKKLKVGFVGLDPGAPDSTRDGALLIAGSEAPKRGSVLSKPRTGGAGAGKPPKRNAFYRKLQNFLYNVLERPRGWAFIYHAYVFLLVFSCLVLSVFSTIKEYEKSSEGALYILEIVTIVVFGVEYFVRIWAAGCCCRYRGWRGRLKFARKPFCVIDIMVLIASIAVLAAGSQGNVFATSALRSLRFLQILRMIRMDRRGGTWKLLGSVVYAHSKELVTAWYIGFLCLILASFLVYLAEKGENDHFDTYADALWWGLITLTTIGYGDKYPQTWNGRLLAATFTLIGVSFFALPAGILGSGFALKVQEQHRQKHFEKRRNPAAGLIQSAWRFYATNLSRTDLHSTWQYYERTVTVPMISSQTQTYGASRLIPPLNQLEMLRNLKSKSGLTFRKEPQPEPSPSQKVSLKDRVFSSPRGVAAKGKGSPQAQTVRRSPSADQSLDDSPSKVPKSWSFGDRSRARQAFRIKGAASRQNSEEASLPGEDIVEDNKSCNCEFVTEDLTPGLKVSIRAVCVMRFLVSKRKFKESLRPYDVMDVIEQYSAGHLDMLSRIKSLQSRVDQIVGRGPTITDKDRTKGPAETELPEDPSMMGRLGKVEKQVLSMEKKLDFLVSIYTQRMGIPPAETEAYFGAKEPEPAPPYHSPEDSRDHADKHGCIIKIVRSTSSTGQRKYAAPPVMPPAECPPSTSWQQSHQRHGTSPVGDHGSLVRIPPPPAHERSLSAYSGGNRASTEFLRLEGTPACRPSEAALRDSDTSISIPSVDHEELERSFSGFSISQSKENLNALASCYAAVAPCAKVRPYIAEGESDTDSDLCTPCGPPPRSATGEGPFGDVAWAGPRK
KCNQ2 block: inhibitors of rat KCNQ2 potassium channel; B-score at 10 µM; CHO-K1 KCNQ2, FluxOR thallium flux, 20 min; hits give low values; actives 1.1% (n = 310,000);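 active means fluorescence ratio B-score at most minus 3 library SDs, with starting brightness B-score within 2 library SDs, cut at about -5.5 in these data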
* = called active by the depositor.

Screening COC(=O)c1cc(-c2ccc3c(c2)OCO3)nc2ccccc12 returned KCNQ2 enhance 0.09 and KCNQ2 block inactive.
For CC(C)(O)c1ccccc1CC[C@@H](SCC1(CC(=O)O)CC1)c1cccc(/C=C/c2ccc3ccc(Cl)cc3n2)c1 the results were KCNQ2 enhance -6.4 and KCNQ2 block -6.4*.
For CCOC(=O)C(C)n1cnc2c(nnn2-c2ccc(OC)cc2)c1=O (configuration not stated) the results were KCNQ2 enhance 0.47 and KCNQ2 block inactive.
Screening COC(=O)C1=C(NC(=O)c2ccc(C)c(C)c2)CCS1 returned KCNQ2 block inactive.
N#Cc1ccc(-c2cccnc2)nc1SCC(=O)c1ccccc1 was read as KCNQ2 enhance 0.02 and KCNQ2 block inactive.
For Cn1cccc1Cc1nnc(SCC(=O)NCc2ccco2)n1-c1ccc(F)cc1 the results were KCNQ2 enhance 0.07 and KCNQ2 block inactive.
`COC(=O)c1ccc2[nH]c3cccc(/C(=C/c4ccccc4)c4ccccc4)c3c2c1` gave KCNQ2 enhance 0.49 and KCNQ2 block inactive.
Cc1ccc2c(c1)nnn2C1CCN(S(=O)(=O)c2ccc(C(=O)N3C(C)CCCC3C)cc2)CC1 (configuration not stated) was read as KCNQ2 block inactive.
Screening C=CCN1C(=O)c2cccc3c(N4CCCCC4)ccc(c23)C1=O returned KCNQ2 block inactive.
`CC1CC(C)(C)NC(=S)N1CC(=O)NCc1ccccc1Cl` (configuration not stated) gave KCNQ2 enhance 0.19 and KCNQ2 block inactive.
Clc1ccc(-c2nnc(-c3ccc(Br)cc3)c(N3CCSCC3)n2)cc1 was read as KCNQ2 enhance -7 and KCNQ2 block -7*.
For CC(=O)C1=C(O)C(=O)N(c2cc(C(C)(C)C)on2)C1c1ccc(Br)cc1 (configuration not stated) the results were KCNQ2 block inactive.
For O=C(CN1CCCC1)Nc1nnc(-c2cccs2)s1 the results were KCNQ2 enhance 0.56 and KCNQ2 block inactive.
COc1ccccc1C(=O)N=C1NC(=O)CC2C(=O)NCCN12 (configuration not stated) was read as KCNQ2 enhance 0.6 and KCNQ2 block inactive.
For CCc1nnc(NC(=O)c2cc(C)nc3ccccc23)s1 the results were KCNQ2 enhance -6.3 and KCNQ2 block -6.3*.
Screening CCN(CC)CC(=O)Nc1ccc(C)cc1C(=O)c1ccccc1 returned KCNQ2 block inactive.
`Cc1ccc(NC(=O)CSc2nn(-c3ccc(Cl)cc3)c(=S)s2)cc1S(=O)(=O)N(C)C` gave KCNQ2 enhance -7.1 and KCNQ2 block -7.1*.
`Cc1ccccc1OCc1nc2ccccc2c(=O)n1N` gave KCNQ2 enhance 0.48 and KCNQ2 block inactive.
O=C(c1ccc(C(F)(F)F)cc1)C1CCCN(C(=O)CN2CCCC2=O)C1 (configuration not stated) was read as KCNQ2 enhance 0.37 and KCNQ2 block inactive.
For COc1ccc(CC(=O)NCc2ccc3c(c2)cc(C)n3C)cc1OC the results were KCNQ2 block inactive.
Screening Cc1nnc(SCC(=O)Nc2ccccc2)c2ccccc12 returned KCNQ2 block inactive.
`COc1ccc(Nc2c3c(nc4ccccc24)CCCC3)cc1OC` gave KCNQ2 enhance 1.4 and KCNQ2 block inactive.
For Cc1ccc(N=Cc2cc(Br)cc(Cl)c2O)cc1 the results were KCNQ2 enhance 12* and KCNQ2 block inactive.
`COc1ccccc1NC(=O)/C(=C/c1cccc([N+](=O)[O-])c1)c1ccccc1` gave KCNQ2 enhance -6 and KCNQ2 block -6*.
For Cc1cc(O)c(/C=N/Nc2ccc(F)cc2)c(=O)o1 the results were KCNQ2 block inactive.
For Cc1noc(C)c1CSc1ncnc2sc3c(c12)CCCCC3 the results were KCNQ2 enhance 5.5* and KCNQ2 block inactive.
Screening O=C(COc1ccccc1)NCCSCc1ccc(Cl)cc1 returned KCNQ2 enhance -6.6 and KCNQ2 block -6.6*.
`COc1ccc(-c2nnnn2C)cc1S(=O)(=O)NCCc1ccccc1` gave KCNQ2 enhance 0.59 and KCNQ2 block inactive.
CCCN1C(=O)/C(=C/c2ccncc2)SC1=S was read as KCNQ2 block inactive.
For COc1ccc(N(CC(=O)NCCC2=CCCCC2)S(C)(=O)=O)cc1OC the results were KCNQ2 block inactive.
CCCCn1c(N)c(N(CC)C(=O)c2cccc(C)c2)c(=O)[nH]c1=O was read as KCNQ2 enhance 1 and KCNQ2 block inactive.
Screening Clc1cc(Cl)cc(CSc2nnc(-c3sccc3-n3cccc3)o2)c1 returned KCNQ2 enhance -5.9 and KCNQ2 block -5.9*.
`CN(C(=O)COC(=O)COc1ccc(Cl)cc1)C1CCCCC1` gave KCNQ2 block inactive.
Cc1nc2c(sc(=S)n2Cc2ccco2)c(=O)n1CC(=O)Nc1ccccc1F was read as KCNQ2 enhance 1.1 and KCNQ2 block inactive.
For NNc1ncnc2scc(-c3ccc(Cl)cc3)c12 the results were KCNQ2 enhance 1.1 and KCNQ2 block inactive.
For COc1ccc(/C=N/NC(=O)c2nc(-c3ccccc3)cc(-c3ccccc3)n2)cc1OC the results were KCNQ2 block inactive.
For CN(C)CCCNS(=O)(=O)c1ccc(N2CCC(c3ccc(Cl)cc3)=N2)cc1 the results were KCNQ2 enhance -5.9 and KCNQ2 block -5.9*.
For Cc1ccc(C(=O)CSc2cc(C)nc(SCC(=O)c3ccccc3)n2)cc1 the results were KCNQ2 block inactive.
Screening CCc1ccc2c(CN3CCc4ccccc43)cc(=O)oc2c1 returned KCNQ2 enhance -5.6 and KCNQ2 block -5.6*.
Screening CC(NC(=O)c1ccccc1OC(F)F)c1ccc(-n2ccnc2)cc1 (configuration not stated) returned KCNQ2 enhance 0.27 and KCNQ2 block inactive.
Screening Cn1cc(Br)c(-c2cccc(N3C(=O)CC(C)(C)CC3=O)c2)n1 returned KCNQ2 enhance 0.01 and KCNQ2 block inactive.
Screening Cc1ccc(C(=O)CC(=O)c2ccccc2)cc1 returned KCNQ2 enhance 1.3 and KCNQ2 block inactive.
For N#Cc1nc(-c2cccc3ccccc23)oc1NCCN1CCCCC1 the results were KCNQ2 enhance -7.9 and KCNQ2 block -7.9*.
For Cc1ccc(S(=O)(=O)NCCC(=O)Nc2ccc(C)cc2C(=O)c2ccccc2)cc1 the results were KCNQ2 enhance 5.4* and KCNQ2 block inactive.
`NCCNc1ccc(C(=O)N2c3ccccc3Sc3ccccc32)cc1[N+](=O)[O-]` gave KCNQ2 enhance -8.1 and KCNQ2 block -8.1*.
`Cc1ccc(C(c2nnnn2C2CCCC2)N2CCN(c3nc4ccccc4s3)CC2)cc1` (configuration not stated) gave KCNQ2 enhance -6.4 and KCNQ2 block -6.4*.
`CCOC(=O)c1nnc(-c2ccc(C)cc2)nc1Oc1ccc(Cl)cc1Cl` gave KCNQ2 enhance -6 and KCNQ2 block -6*.
For COC(=O)C1C(=O)C(C(=O)c2ccc([N+](=O)[O-])cc2)C(=O)CC1(C)C (configuration not stated) the results were KCNQ2 enhance 0.38 and KCNQ2 block inactive.
Screening CCC1=NN(C(=O)c2ccccc2Br)C(O)(c2ccc(Br)cc2)C1 (configuration not stated) returned KCNQ2 enhance 14* and KCNQ2 block inactive.
Screening O=C(CCN1C(=O)C2C3CCC(C3)C2C1=O)OCC(=O)c1ccc(Br)cc1 (configuration not stated) returned KCNQ2 block inactive.
